Source: PubChem BioAssay (NCI)
Compounds without any hit were thinned out: in the full panel of roughly 83,000, 20% have a hit.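 Activity criterion: percent growth below 10, measured after cells in 96-well plates were exposed to a single compound concentration for 48 hours.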 Unmarked numbers belong to inactive results. Activity calls are given as the source filed them.

Key:
Test in all cases: NCI-60 one-dose screen, 48 h (100 = growth as untreated, 0 = no growth, -100 = all killed)
DU-145 prostate = details: 10 µM
K-562 leukemia = details: 10 µM
MALME-3M melanoma = details: 10 µM
MDA-MB-231 breast = details: 10 µM
RXF 393 renal = details: 10 µM
SF-268 CNS = details: 10 µM
SF-295 CNS = details: 10 µM
SF-539 CNS = details: 10 µM
M14 melanoma = details: 10 µM
HCT-15 colon = details: 10 µM
HT29 colon = details: 10 µM
SNB-75 CNS = details: 10 µM
SNB-19 CNS = details: 10 µM
U251 CNS = details: 10 µM
PC-3 prostate = details: 10 µM
SK-MEL-5 melanoma = details: 10 µM
UACC-62 melanoma = details: 10 µM unless noted
LOX IMVI melanoma = details: 10 µM
SK-MEL-28 melanoma = details: 10 µM
UACC-257 melanoma = details: 10 µM

Structure (SMILES)	growth (DU-145 prostate)	growth (K-562 leukemia)	growth (MALME-3M melanoma)	growth (MDA-MB-231 breast)	growth (RXF 393 renal)	growth (SF-268 CNS)	growth (SF-295 CNS)	growth (SF-539 CNS)	growth (M14 melanoma)	growth (HCT-15 colon)	growth (HT29 colon)	growth (SNB-75 CNS)	growth (SNB-19 CNS)	growth (U251 CNS)	growth (PC-3 prostate)	growth (SK-MEL-5 melanoma)	growth (UACC-62 melanoma)	growth (LOX IMVI melanoma)	growth (SK-MEL-28 melanoma)	growth (UACC-257 melanoma)
CC(C)(N)COS(=O)(=O)O	111%	104%	108%	93.4%	110%	92.7%	101%	99.3%	98.1%	103%	113%	91.5%	93%	103%	95.9%	102%	102%	113%	96.3%	
CCO/C=C1\SC(=S)N(c2cccc(C)c2)C1=O	111%	99.5%	98.4%	117%	105%	101%	97%	97.8%	119%	101%	102%	80.6%	111%	98.6%	92.5%	102%	105%	104%	104%	
CCCC1(c2ccccc2)NC(=O)NC1=O (stereo not drawn)	108%	135%	121%	95.2%	109%	98.3%	122%	100%		108%	111%	86.5%	105%		99%	99.3%	97.4%	105%	104%	108%
Cc1cc(C)c(N)c(S(=O)(=O)O)c1	129%	113%	104%	97.8%	133%	115%	104%	84.4%		100%	103%	101%	96.5%	98.2%	96.6%	98.7%	93.1%		132%	122%
CN(C)CCN(Cc1ccccc1)c1ccccc1	120%	81.7%	123%	91.7%	103%	114%	110%	121%		105%	98.3%	108%	105%	106%	106%	105%	97.8%		113%	126%
COc1cc2c(cc1O)CC[C@@H]1C2CC[C@@]2(C)C1CC[C@@H]2O (stereo partly drawn)	11%	2.79% (active)	48.1%	26.7%	-4.44% (active)	50.6%	25.2%	-4.91% (active)		29.9%	22.4%	3.42% (active)	28.9%	33.5%		-22.1% (active)	22.2%	48%		23.3%
Oc1ccccc1O	106%	112%	138%	63.9%	94.4%	87.2%	136%	84.1%		95.6%	92.1%	89.4%	80.2%	82.7%		89.3%	86.8%	85.3%	101%	87.7%
Cc1cc(C(O)(c2ccc(Nc3ccccc3)cc2)c2ccc(Nc3ccc(S(=O)(=O)O)cc3)cc2)ccc1N (stereo not drawn)	11.7%	8.74% (active)	-47.6% (active)	-51.5% (active)	-61.8% (active)	14.8%	5.34% (active)	-63.9% (active)	-42.6% (active)	-54% (active)	-78.4% (active)	16.8%	19.7%	-59.4% (active)			-22.7% (active)	-65.9% (active)	-86.9% (active)	
O=C1OC(=O)C2C1C1(Cl)C(Cl)=C(Cl)C2(Cl)C2C(=O)OC(=O)C21 (stereo not drawn)	116%	105%	98.2%	122%	100%	105%	105%	98.8%	101%	103%	104%	89.1%	106%	101%	97.9%	103%	102%	98.4%	107%	
